In all, about 340,000 compounds went through this assay and about 330 (0.097%) were called active.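 The calls were made as follows: active = mean replicate inhibition of at least 30% and at least 1% of replicates passing that level; inconclusive = only one of the two criteria is met; inactive = neither criterion is met.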 The list comes from a sample in which actives are over-represented; it also holds similar structures and randomly drawn compounds.
System: Voltage-dependent L-type calcium channel subunit alpha-1D (CaV1.3) ICDI/IQ interaction
Assay: Primary screen for inhibitors of IQ motif and Ca2+-dependent inactivation inhibitor domain binding in CACNA1D, Förster resonance energy transfer in living cells, single-concentration test (AID 743397);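 also: 0% = median of the neutral control wells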
Settings: HEK cells, CFP/YFP FRET ICDI-IQ, plate reader, 10 min; at 12.3 µM; hits give high values; percent FRET-ratio fall versus neutral wells

inhibition, inactive:
CN(C)CCOc1ccc(Cl)cc1C(C)(C)C 3.19%, O=C(O)Cn1cnc2c(NCc3ccccc3)ncnc21 -6.21%, Nc1ncnc2c1ncn2[C@@H]1O[C@H](C(=O)N[C@@H](CCc2ccccc2)C(=O)NCC(=O)N2CCOCC2)[C@@H](O)[C@H]1O -4.61%, Cc1[nH]nc2c1C(c1ccc(Br)cc1)NC2=O (stereo not drawn) -4.02%, CC1(C)OC(=O)C2=C(CC(CCc3ccccc3)OC2c2ccc(Cl)cc2)O1 (stereo not drawn) -9.52%, COc1cccc(CNC(=O)[C@H]2CCCN2C(=O)[C@H]2CCCN2C(=O)C2CCCCC2)c1 -4.37%, CC(C)CNc1cccc2c1S(=O)(=O)N[C@H](CC(C)C)CO2 -5.08%, CC(=O)c1ccc(-c2cnc3c(NC=O)cc(-c4cccc(NS(C)(=O)=O)c4)cn23)cc1 -5.47%, CC(C)(C)C(c1nc2ccccc2[nH]1)n1c(Cc2csc3ccccc23)nc2ccccc21 (stereo not drawn) -10%, CC(=O)C1=C(C)N(Cc2ccc(Cl)cc2)C(=S)NC1c1ccc(F)cc1 (stereo not drawn) -2.53%, COc1cncc(-c2cnc3sc(NCCc4ccccn4)nn23)c1 -4.67%, CNC(=S)NNC(=O)c1ccc(N(C)C)cc1 -4.61%, CC(C)(C)n1nc(C2CC2)c(Br)c1NC(=O)c1ccccc1F -11.7%, COc1ccc(C2CC(c3cccs3)=NN2C(=O)CSc2nncs2)cc1OC (stereo not drawn) -3.4%, C=CC[C@]12C[C@@]3(O[C@H](c4ccc(C(F)(F)F)cc4)N=C3C[C@H](c3ccc(OC)cc3)[C@H]1C)N(C1CCN(Cc3ccccc3)CC1)C2=O -3.62%, CCc1ccc(C2=CC(=O)CC(C)(C)C2=O)cc1 -7.01%, CCCCCCCCN1C(=O)[C@@H](CC(=O)N2CCN(C(=O)OCC)CC2)C[C@@]2(C(=O)OC)C1=C[C@H](C1CCCC1)O[C@@H]2C -9.25%, CN1C(=O)C2CC(O)C(SC3CC4C(=O)N(C)C(=O)C4CC3O)CC2C1=O (stereo not drawn) -4.52%, COc1ccc(-c2ccccc2C2Cc3nnccc3CN2C(=O)Nc2ccccc2)cc1 (stereo not drawn) -4.58%, CC(C)CNc1cccc2c1S(=O)(=O)N[C@H](C)CO2 -7.79%, COC(=O)C1=C(C)N(Cc2cccc(C(F)(F)F)c2)C(=NCc2cccc(C(F)(F)F)c2)NC1c1ccccc1C(F)(F)F (stereo not drawn) -2%

inhibition, active:
O=[N+]([O-])c1cccc(Nc2c3ccccc3nc3ccccc23)c1 87.1%, CCCCN(CCCC)CC(O)Cn1c2ccccc2c(=O)c2ccccc21 (stereo not drawn) 107%

— PubChem BioAssay AID743397 (Broad Institute, 2014)
